Bioassay records from PubChem.
VP16 counter – VP16 counterscreen qHTS for inhibitors of ROR gamma transcriptional activity; 310,000 tested, 3.5% active; Drosophila S2 Gal4-VP16 UAS-luciferase, luminescence, 20 h; Potency, µM (titrated, usually from 53.6 µM), hits mostly inhibitors; AID 2546, 2010;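 further: Gal4-VP16 expression switched on by copper sulfate through the metallothionein promoter; nearly all actives have a fitted effect of over 50% in size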
TSHR antagonist – Antagonists of the Thyroid Stimulating Hormone Receptor: HTS campaign; Thyrotropin receptor (Homo sapiens), P16473; 330,000 tested, 0.2% active; activity change, negative = inhibition, % at 11.5 µM; AID 504810, 2011; TSHR-expressing cells, TSH-stimulated cAMP HTRF, 2 h; hits give low values;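 active means activity change below a set negative limit, meaning inhibition stronger than a set level, cut at about -70% in these data; inconclusive means activity change between two set negative limits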
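TSHR-expressing cells, 200/well, pre-treated with compound, then stimulated with EC80 TSH (4nM final) for 2 hours at 37 deg C. cAMP measured by competitive HTRF: anti-cAMP cryptate antibody in lysis buffer plus cAMP-d2, read after 30 minutes at room temperature.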
ELG1 DNA repair – qHTS screen for small molecules that inhibit ELG1-dependent DNA repair in human embryonic kidney (HEK293T) cells expressing luciferase-tagged ELG1. HEK293T ELG1-luciferase reporter, luminescence, 16 h; DNA damage induced by 5-fluorouridine. Potency, µM (highest dose often 46.1 µM), usual class: inhibitors. AID 504467, 2011. 330,000 tested, 2.3% active; further: nearly all actives have a fitted effect of over 55% in size
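Overnight (16 hr) co-exposure of 2,000 cells/well to 5-fluorouridine and compound at 37 °C preceded detection. Luciferase was quantified via ONE-Glo luminescence; loss of signal denotes inhibition.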
RORgamma inh – qHTS for inhibitors of ROR gamma transcriptional activity; Drosophila S2 Gal4-RORgamma UAS-luciferase reporter, 20 h; Potency, µM (doses to about 53.6 µM), most hits filed as inhibitors; Nuclear receptor ROR-gamma (Mus musculus), P51450; 310,000 tested, 5.4% active; AID 2551, 2010; further: nearly all actives have a fitted effect of over 60% in size
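Drosophila S2 cells stably expressing Gal4-DBD/mouse RORγ fusion under metallothionein promoter plus UAS-luciferase; compound 1 h, then 700 uM CuSO4 induction for 20 h at ambient temperature; inhibition read as reduced luminescence.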
B2AR arrestin – qHTS assay of beta-arrestin-biased ligands of beta2-adrenergic receptor; 330,000 tested, 0.02% active; Potency, µM (doses to about 46.1 µM), usual class: activators; beta-arrestin recruitment to beta2AR, cell-based reporter; AID 492947, 2010; Beta-2 adrenergic receptor (Homo sapiens), P07550; further: nearly all actives have a fitted effect of over 65% in size
Target sequence (P07550 whole entry, looked up): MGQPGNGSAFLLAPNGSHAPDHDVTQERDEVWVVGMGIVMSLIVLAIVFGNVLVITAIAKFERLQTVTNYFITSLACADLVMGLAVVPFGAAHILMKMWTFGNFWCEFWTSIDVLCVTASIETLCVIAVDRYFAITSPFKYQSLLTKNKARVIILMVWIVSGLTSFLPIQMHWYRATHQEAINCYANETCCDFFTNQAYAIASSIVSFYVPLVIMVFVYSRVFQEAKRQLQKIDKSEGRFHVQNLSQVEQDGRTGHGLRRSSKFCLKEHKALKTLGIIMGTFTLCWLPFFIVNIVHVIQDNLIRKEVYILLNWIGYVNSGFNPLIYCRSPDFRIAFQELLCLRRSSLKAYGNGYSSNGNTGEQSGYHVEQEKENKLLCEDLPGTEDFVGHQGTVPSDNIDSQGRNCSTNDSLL
Large screens that a line does not name were inactive. The list is not random: actives were taken first. Their share in the collection is about 7.5%. Unless noted, the call rests on the fitted dose curve; in most records, active means well fitted curve in the direction sought with a large enough effect; inconclusive means small, poorly fitted or top-dose-only effect, or another doubt; inactive means no such curve, though single readings can be large; an effect the other way counts as inactive or inconclusive.

C=CCc1cccc(/C=N/NC(=O)c2ccccc2Br)c1O	VP16 counter 3.98µM, RORgamma inh 1.41µM
O=C(Cn1c(=O)oc2ccc(Cl)cc21)Nc1ccon1	none
O=C1C2=CC[C@H]3C(=O)N(Cc4ccc5c(c4)OCO5)C(=O)[C@@H]3[C@@H]2[C@H](O)[C@@H]2O[C@H]12	VP16 counter inconclusive, RORgamma inh 4.47µM (no result: TSHR antagonist, ELG1 DNA repair, B2AR arrestin)
Oc1ccccc1N=Cc1c(O)ccc2oc3c(c12)CCCC3	VP16 counter 10µM, ELG1 DNA repair inconclusive, RORgamma inh 3.2µM
Cn1c(OCc2ccc3c(c2)OCO3)nc2c1c(=O)n(Cc1ccc(Cl)c(Cl)c1)c(=O)n2C	none
CC(=O)c1ccc(OC(C)C(=O)OCC(=O)NCCc2ccccc2)cc1 (centres undefined)	none (no result: VP16 counter, RORgamma inh)
O=C(/C=C/c1ccc(Cl)cc1)Nc1ccc(CN2CCOCC2)cc1	ELG1 DNA repair inconclusive
O=C(O)c1cccc(CSc2nnc(-c3ccco3)o2)c1	VP16 counter inconclusive, ELG1 DNA repair inconclusive, RORgamma inh inconclusive
COc1cc(Br)c(CN2CCCN(C)CC2)cc1OC	none
CNc1nc(-c2c(C)noc2C)nc2ccccc12	VP16 counter inconclusive (no result: TSHR antagonist, ELG1 DNA repair, B2AR arrestin)
O=C(NC(=S)N1CCN(c2ccc([N+](=O)[O-])cc2Cl)CC1)c1ccco1	VP16 counter 0.0316µM, RORgamma inh 0.02µM
CN(C)S(=O)(=O)N1CCN(CC(O)COc2ccc(-c3ccccc3)cc2)CC1 (centres undefined)	ELG1 DNA repair 20.6µM
CC(C)(C)C(=O)NC(=S)NNC(=O)c1ccc(-c2ccccc2)cc1	VP16 counter 16µM, TSHR antagonist -81, ELG1 DNA repair inconclusive, RORgamma inh inconclusive
Cc1cc(C2CCCCC2)n(O)c(=O)c1	VP16 counter 2.2µM, ELG1 DNA repair inconclusive, RORgamma inh 2µM
Cc1cccc(N2CCN(C(=O)c3ccc(N4CCCC4=O)cc3)CC2)c1C	ELG1 DNA repair 18µM
CC(C)(C)C(=O)Nc1sc2c(c1C#N)CCC2	none
Cc1ccc(C)c(NC(=O)CCN2CCc3ccccc3C2)c1	RORgamma inh inconclusive
COc1ccc(-c2cc(C(=O)Nc3ccccc3O)c3ccccc3n2)cc1OC	ELG1 DNA repair 23µM
O=[N+]([O-])c1ccc(/C=N/n2c(C3CCCCC3)n[nH]c2=S)cc1	VP16 counter inconclusive, RORgamma inh 1.4µM
COc1cc(OC)c(-n2cc(-c3ccc(OC)c(OC)c3)[nH]c2=S)cc1Cl	VP16 counter 16µM, RORgamma inh 7.9µM
CN(C)CCc1c[nH]c2ccc(CC3COC(=O)N3)cc12 (centres undefined)	none (no result: TSHR antagonist, ELG1 DNA repair, B2AR arrestin)
CCCc1cc(C(=O)Nc2nccs2)cs1	VP16 counter 7.9µM, ELG1 DNA repair inconclusive, RORgamma inh 5µM
Cc1nonc1CC(=O)NC1CCCc2c1cnn2-c1ccc(F)cc1F (centres undefined)	none
COc1ccc(CC(=O)Nc2ccc3c(c2)CCC3)cc1OC	VP16 counter inconclusive, ELG1 DNA repair 10µM
O=C(Sc1cccc2cccnc12)c1ccccc1Br	VP16 counter 2µM, ELG1 DNA repair inconclusive, RORgamma inh 0.79µM
COc1cc(OC)cc(C(=O)N[C@H](C(=O)Nc2cc(C)cc(C)c2)C(C)C)c1	none
COc1ccc2[nH]cc(CCNC(=O)CC[C@H]3O[C@@H](n4cc(C)c(=O)[nH]c4=O)C[C@@H]3O)c2c1	none (no result: VP16 counter, RORgamma inh)
O=C(O)c1cc(Nc2nc(N3CCOCC3)nc(N3CCOCC3)n2)ccc1Cl	none
CC(=O)c1ccc(S(=O)(=O)N(C)CC(=O)N2CCCCCC2)cc1	none
O=C(CSc1nc2ccc(Nc3nc(N4CCOCC4)nc(N4CCOCC4)n3)cc2s1)N1CCOCC1	ELG1 DNA repair 2.6µM
Cc1cc(C)n(-c2ccnc3cc(Cl)ccc23)n1	none
